PubChem BioAssay (EPA / NIEHS)
Active and inactive are the calls of the source. The calls were made as follows: active = hit-call score of the fitted dose curve at least 0.9, where 1 is the maximum; inactive = score below 0.9.

Experiments:
[1] = read-out: Monokine induced gamma interferon (MIG), CXCL9 (gene 4283); test: BSK_hDFCGF_MIG: BioMAP Diversity Plus: hDFCGF Assay for Monokine induced gamma interferon (MIG) Biomarker Activity (AID 2283063); conditions: primary human foreskin fibroblasts; actives raise or lower the signal
Summary of the method: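 MIG signal, determined by ELISA, reflects 24 h chemical exposure of human skin primary fibroblasts. DMSO serves as negative control and baseline.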

[2] = read-out: Matrix Metallopeptidase 1 (MMP1), MMP1 (gene 4312); test: BSK_hDFCGF_MMP1: BioMAP Diversity Plus: hDFCGF Assay for Matrix Metallopeptidase 1 (MMP1) Biomarker Activity (AID 2283064); conditions: primary human foreskin fibroblasts; actives raise or lower the signal
Summary of the method: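 Primary human foreskin fibroblasts in the hDFCGF system were dosed with test chemical, and MMP1 was measured by ELISA 24 h later. Values come from bidirectional curve fitting against the DMSO baseline.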

[3] = read-out: Vascular cell adhesion molecule 1 (VCAM1), VCAM1 (gene 7412); test: BSK_hDFCGF_VCAM1: BioMAP Diversity Plus: hDFCGF Assay for Vascular cell adhesion molecule 1 (VCAM1) Biomarker Activity (AID 2283065); conditions: primary human foreskin fibroblasts; actives raise or lower the signal;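 as to AC50: VCAM-1 protein level quantified by ELISA after 24 h chemical exposure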
Summary of the method: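 Cells are dosed, cultured for 24 h, then VCAM-1 is quantified by ELISA; signal increases and decreases are both fitted relative to DMSO.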

[4] = read-out: Plasminogen activator inhibitor-1 (PAI1), SERPINE1 (gene 5054); test: BSK_hDFCGF_PAI1: BioMAP Diversity Plus: hDFCGF Assay for Plasminogen activator inhibitor-1 (PAI1) Biomarker Activity (AID 2283066); conditions: primary human foreskin fibroblasts; actives raise or lower the signal
Summary of the method: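 Human foreskin fibroblast primary cells, 24 h chemical exposure; PAI-1 measured by ELISA. Bidirectional fitting relative to DMSO; parallel cultures stained with SRB for total protein to flag overt cytotoxicity.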

[5] = read-out: Intercellular Adhesion Molecule 1 (ICAM1), ICAM1 (gene 3383); test: BSK_KF3CT_ICAM1: BioMAP Diversity Plus: KF3CT Assay for Intercellular Adhesion Molecule 1 (ICAM1) Biomarker Activity (AID 2283067); conditions: primary human keratinocytes with fibroblasts; actives raise or lower the signal
Summary of the method: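 Dose the keratinocyte/fibroblast co-culture, wait 24 h, measure ICAM-1 by ELISA, then fit increases or decreases against DMSO. Cytotoxicity is checked in parallel cultures by SRB total-protein staining.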

[6] = read-out: Interferon-gamma inducible Protein 10 (IP10), CXCL10 (gene 3627); test: BSK_KF3CT_IP10: BioMAP Diversity Plus: KF3CT Assay for Interferon-gamma inducible Protein 10 (IP10) Biomarker Activity (AID 2283068); conditions: primary human keratinocytes with fibroblasts; actives raise or lower the signal
Summary of the method: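 KF3CT co-culture (keratinocytes + foreskin fibroblasts), 24 h compound, IP-10 by ELISA; bidirectional fit vs DMSO baseline.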

[7] = BSK_KF3CT_SRB: Viability Assessment in the BioMAP Diversity Plus: KF3CT Assay (AID 2283069); conditions: primary human keratinocytes with fibroblasts
Summary of the method: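 Human primary keratinocyte plus foreskin fibroblast co-culture exposed to chemicals for 24 h. Total protein measured by 0.1% sulforhodamine B staining after 10% TCA fixation, read at 560 nm; bidirectional fitting versus DMSO baseline.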

[8] = read-out: Interleukin-1 alpha (IL1a), IL1A (gene 3552); test: BSK_KF3CT_IL1a: BioMAP Diversity Plus: KF3CT Assay for Interleukin-1 alpha (IL1a) Biomarker Activity (AID 2283070); conditions: primary human keratinocytes with fibroblasts; actives raise or lower the signal
Summary of the method: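 Human keratinocyte plus foreskin fibroblast primary co-culture, sampled 24 h after chemical dosing. IL-1a measured by ELISA; responses fitted bidirectionally against DMSO baseline (negative control), so gain or loss of signal both count.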

[9] = read-out: TIMP metallopeptidase inhibitor 2 (TIMP2), TIMP2 (gene 7077); test: BSK_KF3CT_TIMP2: BioMAP Diversity Plus: KF3CT Assay for TIMP metallopeptidase inhibitor 2 (TIMP2) Biomarker Activity (AID 2283071); conditions: primary human keratinocytes with fibroblasts; actives raise or lower the signal
Summary of the method: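 Co-culture of human primary keratinocytes and foreskin fibroblasts, measured 24 h after chemical dosing. TIMP-2 quantified by ELISA and fitted in both directions relative to DMSO. Cytotoxicity checked in parallel cultures by SRB total-protein staining.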

[10] = read-out: Transforming growth factor beta 1 (TGFb1), TGFB1 (gene 7040); test: BSK_KF3CT_TGFb1: BioMAP Diversity Plus: KF3CT Assay for Transforming growth factor beta 1 (TGFb1) Biomarker Activity (AID 2283072); conditions: primary human keratinocytes with fibroblasts; actives raise or lower the signal
Summary of the method: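 Human keratinocyte/foreskin fibroblast co-culture; TGF-b1 measured by ELISA 24 h after dosing, fitted bidirectionally versus DMSO. Cytotoxicity checked in parallel cultures by total protein (SRB staining, 560 nm).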

[11] = read-out: C-C motif chemokine 2 (Homo sapiens) (UniProt P13500); test: BSK_KF3CT_MCP1: BioMAP Diversity Plus: KF3CT Assay for Monocyte Chemoattractant Protein 1 (MCP1/CCL2) Biomarker Activity (AID 2283073); conditions: primary human keratinocytes with fibroblasts; actives raise or lower the signal
Summary of the method: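 Keratinocytes and foreskin fibroblasts were co-cultured, dosed with chemical, and sampled 24 h later. MCP-1 was quantified by ELISA, and the endpoint was analyzed with bidirectional fitting using DMSO as negative control.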

[12] = read-out: Matrix Metallopeptidase 9 (MMP9), MMP9 (gene 4318); test: BSK_KF3CT_MMP9: BioMAP Diversity Plus: KF3CT Assay for Matrix Metallopeptidase 9 (MMP9) Biomarker Activity (AID 2283074); conditions: primary human keratinocytes with fibroblasts; actives raise or lower the signal;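 as to AC50: MMP9 protein level quantified by ELISA in the co-culture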
Summary of the method: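 Keratinocyte plus foreskin fibroblast human primary skin co-culture was dosed with chemical and MMP-9 was quantified by ELISA 24 h later. Bidirectional curve fitting used DMSO as negative control and activity baseline.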

[13] = read-out: urokinase plasminogen activator (uPA), PLAU (gene 5328); test: BSK_KF3CT_uPA: BioMAP Diversity Plus: KF3CT Assay for urokinase plasminogen activator (uPA) Biomarker Activity (AID 2283075); conditions: primary human keratinocytes with fibroblasts; actives raise or lower the signal
Summary of the method: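 Human keratinocyte plus foreskin fibroblast primary co-culture exposed to chemical for 24 h. uPA levels were quantified by ELISA, and activity was fitted bidirectionally against a DMSO negative-control baseline.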

[14] = read-out: CD40, CD40 (gene 958); test: BSK_LPS_CD40: BioMAP Diversity Plus: LPS Assay for CD40 Biomarker Activity (AID 2283076); conditions: primary human HUVEC with PBMC; actives raise or lower the signal
Summary of the method: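 CD40 signal, measured by ELISA, is fitted in both directions relative to DMSO vehicle. The system is an LPS-driven human vascular primary co-culture of endothelial cells and PBMC, sampled 24 h after compound addition.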

[15] = read-out: E-selectin (Homo sapiens) (UniProt P16581); test: BSK_LPS_Eselectin: BioMAP Diversity Plus: LPS Assay for Eselectin Biomarker Activity (AID 2283077); conditions: primary human HUVEC with PBMC; actives raise or lower the signal
Summary of the method: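 Signal of E-selectin, detected by ELISA, served as the endpoint; cells were umbilical vein endothelium with PBMC, read 24 h after treatment. DMSO defined baseline, and both increases and decreases were fitted.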

[16] = read-out: Interleukin-8 (IL8), CXCL8 (gene 3576); test: BSK_LPS_IL8: BioMAP Diversity Plus: LPS Assay for Interleukin-8 (IL8) Biomarker Activity (AID 2283078); conditions: primary human HUVEC with PBMC; actives raise or lower the signal
Summary of the method: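 Endothelial cells and PBMC from human donors are co-cultured, treated with chemicals and LPS, then assayed for IL-8 by ELISA after 24 h. Parallel SRB staining (0.1% SRB after 10% TCA fixation, 560 nm) flags cytotoxicity.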

[17] = BSK_LPS_SRB: Viability Assessment in the BioMAP Diversity Plus: LPS Assay (AID 2283079); conditions: primary human HUVEC with PBMC;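 also: total protein by sulforhodamine B absorbance as a cytotoxicity measure; measured one day after compound addition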
Summary of the method: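 Overt cytotoxicity was gauged by sulforhodamine B total-protein staining in a primary human vascular endothelial and mononuclear cell co-culture 24 h post-dosing. Activity was fitted in both directions relative to DMSO.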

[18] = read-out: Interleukin-1 alpha (IL1a), IL1A (gene 3552); test: BSK_LPS_IL1a: BioMAP Diversity Plus: LPS Assay for Interleukin-1 alpha (IL1a) Biomarker Activity (AID 2283080); conditions: primary human HUVEC with PBMC; actives raise or lower the signal
Summary of the method: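 Measured: IL-1 alpha via ELISA at 24 h in LPS-activated human umbilical vein endothelium–PBMC co-culture. Baseline: DMSO, bidirectional fitting.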

[19] = read-out: Monocyte Chemoattractant Protein-1 (MCP1), CCL2 (gene 6347); test: BSK_LPS_MCP1: BioMAP Diversity Plus: LPS Assay for Monocyte Chemoattractant Protein-1 (MCP1) Biomarker Activity (AID 2283081); conditions: primary human HUVEC with PBMC; actives raise or lower the signal;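 as to AC50: secreted MCP-1 protein quantified by ELISA in culture supernatant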
Summary of the method: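 LPS-stimulated HUVEC/PBMC co-culture; chemical, 24 h; MCP-1 by ELISA; bidirectional fit vs DMSO; cytotoxicity via SRB (0.1% stain, 10% TCA fix, 560 nm) in parallel wells.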

[20] = BSK_LPS_PGE2: BioMAP Diversity Plus: LPS Assay for Prostaglandin E2 (PGE2) Biomarker Activity (AID 2283082); conditions: primary human HUVEC with PBMC; actives raise or lower the signal;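 as to AC50: secreted prostaglandin E2 measured by ELISA in LPS-stimulated co-culture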
Summary of the method: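 HUVEC plus human PBMC co-culture stimulated with LPS; secreted PGE2 quantified by ELISA 24 h after chemical dosing. Activity fitted bidirectionally against DMSO baseline; parallel SRB staining (0.1% SRB after 10% TCA fixation, 560 nm) flags overt cytotoxicity.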

Measured: AC50

E-selectin (Homo sapiens), sequence (P16581 whole entry, looked up): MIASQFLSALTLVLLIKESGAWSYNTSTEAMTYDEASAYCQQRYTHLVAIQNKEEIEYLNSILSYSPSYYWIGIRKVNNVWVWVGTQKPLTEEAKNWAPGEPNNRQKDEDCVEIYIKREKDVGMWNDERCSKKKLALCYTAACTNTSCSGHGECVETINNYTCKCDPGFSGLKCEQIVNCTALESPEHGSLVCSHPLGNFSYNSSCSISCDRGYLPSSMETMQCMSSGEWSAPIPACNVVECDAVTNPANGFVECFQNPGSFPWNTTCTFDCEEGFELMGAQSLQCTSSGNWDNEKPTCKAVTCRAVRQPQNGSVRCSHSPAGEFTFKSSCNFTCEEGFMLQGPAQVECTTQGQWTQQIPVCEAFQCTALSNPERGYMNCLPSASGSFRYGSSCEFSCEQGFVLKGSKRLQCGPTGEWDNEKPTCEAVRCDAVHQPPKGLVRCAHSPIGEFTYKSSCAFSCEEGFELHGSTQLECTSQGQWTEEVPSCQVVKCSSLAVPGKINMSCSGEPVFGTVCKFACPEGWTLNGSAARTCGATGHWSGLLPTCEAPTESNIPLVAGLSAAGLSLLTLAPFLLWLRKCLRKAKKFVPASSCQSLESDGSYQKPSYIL

CC(=O)S[C@H](C(=O)N[C@H]1Cc2ccccc2[C@H]2CCC[C@@H](C(=O)O)N2C1=O)C(C)C
inactive: all assays above

CC(C)c1cccc(C(C)C)c1NC(=O)NS(=O)(=O)c1cc(C(C)(C)O)co1
active: [15] 0.148 µM | [16] 0.152 µM | [20] 1.04 µM
inactive: all other assays above

CC(C)COC(=O)CCCCC(=O)OCC(C)C
not listed: [9]
inactive: all other assays above

CCCCCCC(CCCCCCCCCCC(=O)OCC(COC(C)=O)OC(C)=O)OC(C)=O (stereo not drawn)
active: [4] 0.818 µM
not listed: [9]
inactive: all other assays above

Oc1ccccc1O
active: [1] 11.2 µM | [3] 2.5 µM | [5] 4.58 µM | [8] 4.75 µM | [10] 10.4 µM | [11] 1.14 µM | [12] 8.72 µM | [13] 20 µM | [14] 7.33 µM | [17] 7.37 µM | [20] 14.4 µM
inactive: [2] | [4] | [6] | [7] | [15] | [16] | [18] | [19]

Cc1ccc(C(C)(C)C)c(O)c1
active: [20] 3.09 µM
not listed: [9]
inactive: all other assays above

CN(C)C(=O)NC1(c2ccccc2)CCN(CCC[C@]2(c3ccc(Cl)c(Cl)c3)CCCN(C(=O)c3ccccc3)C2)CC1
active: [16] 8.1 µM
not listed: [9]
inactive: all other assays above

Cc1cc(SC2=C(O)C[C@@](CCc3ccc(N)cc3)(C(C)C)OC2=O)c(C(C)(C)C)cc1CO
not listed: [8]
inactive: all other assays above

O=C(O)CN(CC(=O)O)CC(=O)O
not listed: [9]
inactive: all other assays above

c1ccc2occc2c1
not listed: [8]
inactive: all other assays above

CCCCCCCCCCCCCCCCO
active: [1] 0.777 µM
not listed: [8]
inactive: all other assays above

Oc1ccc(O)cc1
active: [1] 18.7 µM | [2] 33 µM | [3] 13.5 µM | [4] 14.7 µM | [5] 6.66 µM | [6] 20 µM | [12] 20 µM | [15] 26.2 µM | [16] 30.7 µM | [18] 8.51 µM | [19] 25.8 µM | [20] 30 µM
inactive: [7] | [8] | [10] | [11] | [13] | [14] | [17]

COC(=O)CCC(=O)OC
not listed: [8]
inactive: all other assays above

CCCCCCCC(=O)OC
not listed: [9]
inactive: all other assays above
